# A selection: hits, their analogues and other compounds. The true share with any hit is near 6.2%.
# ATXN viability – viability counter-screen for ATXN expression inhibitors. S2 cells (HEK-293 line with an ATXN2-luciferase reporter) viability, CellTiter-Fluor protease fluorescence, 24 h. Potency, µM (titrated, usually from 56.7 µM), hits mostly cytotoxic. 0.49% of 400,000 active. AID 651635; note: nearly all actives have a fitted effect of over 40% in size
# HT1080NT lethal – kills 2HG-producing HT-1080-NT fibrosarcoma cells; Potency, µM (highest dose often 46.1 µM), actives largely listed as cytotoxic; 1.6% of 360,000 active; HT-1080-NT fibrosarcoma viability, CellTiter-Glo ATP luminescence, 48 h;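 note: NT is the 2HG producing partner of a matched IDH1 knockdown line; nearly all actives have a fitted effect of over 55% in size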
#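 Viability of the 2HG-overproducing fibrosarcoma line after 48 hours of compound exposure at 37 degrees C was determined by luminescence with CellTiter-Glo, and concentration-effect curves were then fitted and categorized.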
# KB-3-1 cytotox – kills parental KB-3-1 adenocarcinoma cells. KB-3-1 viability, CellTiter-Glo ATP luminescence, 72 h. Potency, µM (top dose mostly 46.1 µM), hits mostly cytotoxic. 1.4% of 400,000 active; note: nearly all actives have a fitted effect of over 60% in size
#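 Cells are dispensed, compounds pinned in, plates held at 37 °C for 72 h, then CellTiter-Glo is added and luminescence read after 10 minutes. Cell line: parental KB-3-1 in phenol-red-free DMEM, 10% FBS.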
# HT1080 IDH1KD tx – toxicity to HT-1080 IDH1 knockdown cells (counter line); Potency, µM (highest dose often 46.1 µM), actives largely listed as cytotoxic; HT-1080 IDH1 knockdown viability, ATP luminescence, 48 h; 2% of 360,000 active
#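 Assay cells: HT-1080 with IDH1 knockdown, 750 per well, RPMI/5% FBS. Exposure: 48 h at 37 °C following 2 h pre-incubation. Read: CellTiter-Glo luminescence; fitted concentration-response, curve class assigned.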
# ATXN2 expr inh – inhibitors of ATXN2 expression; HEK-293 ATXN2-luciferase reporter, luminescence, 24 h; Potency, µM (titrated, usually from 57 µM), usual class: inhibitors; 0.72% of 360,000 active; AID 1745845; note: nearly all actives have a fitted effect of over 55% in size
#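 ATXN2-luciferase reporter cells (luciferase flanked by upstream and downstream ATXN2 gene portions) were treated 24 h at 37 °C with compounds at up to 57 uM. SteadyGlo luminescence gave expression; GF-AFC fluorescence gave viability.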
# KB-V1 cytotox – kills drug-selected multidrug resistant KB-V1 cells | 3.4% of 400,000 active | KB-V1 MDR cells viability, CellTiter-Glo, 72 h | Potency, µM (series often up to 46.1 µM), hits mostly cytotoxic | AID 1347076; note: nearly all actives have a fitted effect of over 60% in size
#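 qHTS viability screen in drug-selected KB-V1 MDR cells: 72 h compound treatment at 37 degrees C, ATP luminescence end point.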
# Hits are given with their value; n = inactive; u = inconclusive; x = not tested or not shown; ! = a repeat was not active. Calls come from the whole dose curve; as a rule, active = well fitted curve in the direction sought with a large enough effect; inconclusive = small, poorly fitted or top-dose-only effect, or another doubt; inactive = no such curve, though single readings can be large; an effect the other way counts as inactive or inconclusive.
SMILES,ATXN viability,HT1080NT lethal,KB-3-1 cytotox,HT1080 IDH1KD tx,ATXN2 expr inh,KB-V1 cytotox
N#Cc1ccccc1S(=O)(=O)N1CCN(C(=O)C2COc3ccccc3O2)CC1 (stereo not given),n,n,n,n,n,21µM
CC(NC(=O)CSc1nc(C2CC2)n(-c2ccccc2)n1)c1ccco1 (stereo not given),n,n,n,n,n,13µM
O=C(N/N=C\c1ccc(Cl)s1)C1COc2ccccc2O1 (stereo not given),n,u,u,u,n,u
Cc1ccccc1-n1c(C)n[nH]c1=S,n,13µM,n,u,n,n
CCN(Cc1ccncc1)Cc1ccc2c(c1)CN(C(=O)c1ccccc1-n1cccn1)CCO2,n,x,x,x,x,x
COc1cc(/C=C2\SC(=Nc3ccc(O)cc3)NC2=O)cc(OC)c1O,n,u,u,u,x,n
COc1cc(OC)c2c(-c3cccc(/C=C/c4ccc(F)cc4)c3)cc(=O)oc2c1,n,n,n,n,n,n
CCC(=O)N1CCc2cc(CNC(=O)Nc3cc(C)ccc3C)ccc21,n,x,n,x,n,n
COc1ccc(Sc2ccccc2CN(C)C)cc1OC,n,n,n,n,n,n
CCCn1c(-c2cccnc2Cl)nc2cc(Cl)c(Cl)cc21,u,n,n,u,n,16.4µM
CCOc1ccc(C2C(C(=O)Nc3ccccc3C)=C(C)Nc3nnnn32)cc1 (stereo not given),n,x,n,x,n,n
CCOc1cc(CNCCc2ccc(S(N)(=O)=O)cc2)cc(Cl)c1OCc1ccccc1,x,14µM,n,18µM,20µM,u
Cc1ccc(-c2c(C#N)c(N)n3c(nc4ccccc43)c2C#N)cc1,n,u,13µM,u,u,u
O=C(NCCc1ccccc1)c1ccc(CS(=O)(=O)Cc2ccccc2F)o1,u,n,n,n,n,14.6µM
CCOC(=O)c1c(C)c(C(=O)NCc2ccc3c(c2)OCO3)c(C)n1C,n,n,n,n,n,18µM
CCS(=O)(=O)c1ncc(Cl)c(C(=O)Nc2ccc(S(=O)(=O)N3CCC(C)CC3)cc2)n1,14.1µM,2.91µM,u,3.66µM,n,10.3µM
CCOc1cc(CNCCO)cc(Br)c1OCc1ccccc1,u,21µM,u,u,u,u
Cc1ccc(C2=NN(S(=O)(=O)c3ccccc3)C(c3ccccc3O)C2)cc1 (stereo not given),n,18.4µM,n,u,x,u
CCCOc1ccc(C(=O)Nc2cccc(-c3nc4ccccc4[nH]3)c2)cc1,u,x,u,x,u,20.6µM
CCn1cc(C(=O)NCCCO)c(=O)c2cc(F)c(N3CCN(C)CC3)cc21,n,n,n,n,x,n
O=C(N/N=C/c1ccccc1O)c1ccncc1,u,u,n,u,3.55µM!,n
Cc1cccc(OCC(=O)NNc2c3ccccc3nc3ccccc23)c1,n,n,n,u,n,13µM
Cc1cccc(C)c1NC(=O)Cn1cnc2c(=O)n(C)c(=O)n(C)c21,n,n,n,n,n,n
COc1ccc(S(=O)(=O)Nc2cc3c(cc2N2CCOCC2)n(C)c(=O)n3C)cc1,n,x,n,x,n,n
CCOC(=O)Cc1csc(NC(=O)Nc2ccc(Cl)cc2)n1,n,u,n,u,n,u
SMILES,ATXN viability,HT1080NT lethal,KB-3-1 cytotox,HT1080 IDH1KD tx,ATXN2 expr inh,KB-V1 cytotox
O=C(COc1ccccc1F)Nc1ccc2nc(SCC(=O)N3CCc4ccccc43)sc2c1,n,x,n,x,n,n
COc1ccc(NC(=O)COc2cccc3c2CCN(Cc2cccnc2)C3=O)c(OC)c1,n,n,n,n,n,5.17µM
COc1ccc(-c2cccc(-c3cc(=O)oc4cc(OC)c(OC)c(OC)c34)c2)cc1,u,u,u,u,n,23µM
O=c1cc(C(F)(F)F)[nH]c2ccccc12,n,u,n,n,x,n
COc1ccccc1N1CCN(c2ncnc3onc(C)c23)CC1,n,x,n,x,n,u
O=C(Nc1ccccc1Cl)C1CCN(c2nc3ccccc3[nH]2)CC1,x,x,n,x,x,n
